Source: PubChem BioAssay AID1159580 (chemical genetic matrix, 2015)
Values joined by “and” are separate entries in the source; they are usually repeats but may differ in a detail not shown here. Identical values can stand only once. Among all 5,500 compounds or so, about 2,000 (36%) were called active. Inconclusive results (about 18%) are left out. Rule as the data show it: active = normalized growth mostly below about 0.91 (no sharp cut-off); inconclusive = no clear call, values can overlap the other calls; inactive = mostly above about 0.92. The list shows a part of the results.

Assay: chemical genetic growth profiling, strain panel (AID 1159580);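 also: tested at 20 µM; growth read once vehicle control cultures reached saturation at 30 °C; 1 = growth at the plate median or of vehicle wells; lower values mean less growth of the strain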
Settings: S. cerevisiae deletion strains, growth OD

Measured: normalized growth

COC(=O)CCC(C)[C@H]1CCC2C3C(C[C@H](O)[C@@]21C)[C@@]1(C)CC[C@@H](O)C[C@H]1C[C@H]3O (some centres undefined)
inactive: locus YAL013W, strain DEP1, active compounds read low 1.03 | locus YAL021C, strain ccr4, active compounds read low 1.01 | locus YAL026C, strain drs2, active compounds read low 0.997 | locus YAL030W, strain snc1, active compounds read low 1.01 | locus YBL061C, strain skt5, active compounds read low 1.01 | locus YBR009C, strain hhf1, active compounds read low 1 | locus YBR021W, strain FUR4, active compounds read low 0.952 | locus YBR023C, strain chs3, active compounds read low 1 | locus YBR171W, strain sec66, active compounds read low 1.01 | locus YBR229C, strain ROT2, active compounds read low 1.03 | locus YBR279W, strain paf1, active compounds read low 1.01 | locus YCL011C, strain gbp2, active compounds read low 1.02 | locus YCL016C, strain dcc1, active compounds read low 1.02 | locus YCL029C, strain bik1, active compounds read low 1.04 | locus YCL061C, strain MRC1, active compounds read low 1.02 | locus YCL069W, strain vba3, active compounds read low 1 | locus YCR088W, strain abp1, active compounds read low 1.02 | locus YDL005C, strain med2, active compounds read low 0.999 | locus YDL035C, strain GPR1, active compounds read low 1.01 | locus YDL040C, strain nat1, active compounds read low 1.01 | locus YDL074C, strain BRE1, active compounds read low 0.983 | locus YDL101C, strain DUN1, active compounds read low 1.01 | locus YDL185W, strain tfp1, active compounds read low 1.02 | locus YDL192W, strain arf1, active compounds read low 1.02 | locus YDR001C, strain nth1, active compounds read low 1.01 | locus YDR069C, strain doa4, active compounds read low 1 | locus YDR101C, strain arx1, active compounds read low 1.01 | locus YDR137W, strain rgp1, active compounds read low 1.07 | locus YDR150W, strain NUM1, active compounds read low 1.02 | locus YDR159W, strain sac3, active compounds read low 0.994 | locus YDR162C, strain NBP2, active compounds read low 1.02 | locus YDR195W, strain ref2 1 | locus YDR297W, strain sur2, active compounds read low 1.01 | locus YDR318W, strain mcm21, active compounds read low 1.01 | locus YDR334W, strain swr1, active compounds read low 1.01 | locus YDR335W, strain msn5, active compounds read low 1.01 | locus YDR388W, active compounds read low 1.02 | locus YDR392W, strain spt3, active compounds read low 0.965 | locus YDR502C, strain sam2, active compounds read low 1.02 | locus YEL003W, strain gim4, active compounds read low 1.01 | locus YEL037C, strain rad23, active compounds read low 1.01 | locus YEL061C, strain CIN8 (second series), active compounds read low 1.01 | locus YEL061C, strain CIN8, active compounds read low 1 | locus YER015W, strain faa2, active compounds read low 1.02 | locus YER016W, strain bim1, active compounds read low 1.01 | locus YER110C, active compounds read low 1.02 | locus YER111C, strain swi4, active compounds read low 1.01 | locus YER155C, strain BEM2 (second series), active compounds read low 1.02 | locus YER155C, strain BEM2, active compounds read low 1.02 | locus YER167W, strain BCK2, active compounds read low 1 | locus YFR010W, strain ubp6, active compounds read low 0.996 | locus YGL078C, strain dbp3, active compounds read low 1.02 | locus YGL086W, strain mad1, active compounds read low 1.01 | locus YGL167C, strain pmr1, active compounds read low 1.01 | locus YGL173C, strain kem1, active compounds read low 1.01 | locus YGL227W, strain vid30, active compounds read low 1.02 | locus YGL240W, strain doc1, active compounds read low 1.04 | locus YGL248W, strain PDE1, active compounds read low 1.01 | locus YGL253W, strain hxk2, active compounds read low 0.96 | locus YGR078C, strain PAC10, active compounds read low 1 | locus YGR135W, strain pre9, active compounds read low 1 | locus YGR252W, strain gcn5, active compounds read low 0.909 | locus YHR013C, strain ard1, active compounds read low 1.02 | locus YHR027C, strain rpn1, active compounds read low 1 | locus YHR030C, strain SLT2, active compounds read low 1.02 and 1.01 | locus YHR079C, strain IRE1 (second series), active compounds read low 1.03 | locus YHR079C, strain IRE1, active compounds read low 0.984 | locus YHR094C, strain hxt1, active compounds read low 1.06 | locus YHR129C, strain ARP1, active compounds read low 1.01 | locus YHR142W, strain chs7, active compounds read low 0.976 | locus YHR200W, strain rpn10, active compounds read low 1 | locus YIL066C, strain RNR3, active compounds read low 1.01 | locus YIL073C, strain SPO22, active compounds read low 1.07 | locus YIL125W, strain kgd1, active compounds read low 1.03 | locus YIR030C, strain dcg1, active compounds read low 1.03 | locus YJL092W, strain hpr5, active compounds read low 1.01 | locus YJL095W, strain BCK1 (second series), active compounds read low 1.02 | locus YJL095W, strain BCK1, active compounds read low 0.976 and 0.998 | locus YJL115W, strain asf1, active compounds read low 1.01 | locus YJL129C, strain trk1, active compounds read low 1.03 | locus YJL134W, strain LCB3, active compounds read low 1.03 | locus YJL154C, strain vps35, active compounds read low 1.02 | locus YJL164C, strain tpk1, active compounds read low 1.01 | locus YJL166W, strain qcr8, active compounds read low 1.02 | locus YJL168C, strain set2, active compounds read low 1.03 | locus YJL187C, strain SWE1 (second series), active compounds read low 1.02 | locus YJL187C, strain SWE1, active compounds read low 1.01 | locus YJR043C, strain POL32, active compounds read low 0.999 | locus YJR066W, strain TOR1, active compounds read low 0.949
